Reference: article PMC4336329 (PLoS ONE, 2015)
In all, about 310,000 compounds went through this assay and about 14,000 (4.5%) showed an effect of 50% or more. The effect is printed as a negative number. For the sample, strong results were picked, then their nearest neighbours and some compounds at random.

biological target: human ether-à-go-go-related gene (hERG) potassium channel (human, UniProt Q12809); assay: primary screen, population patch clamp on CHO cells stably expressing hERG; higher = less effect of the substance
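Further: peak tail current of the secondary pulse compared with the same well before compound.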

Chain of human ether-à-go-go-related gene (hERG) potassium channel (Q12809 whole entry, looked up): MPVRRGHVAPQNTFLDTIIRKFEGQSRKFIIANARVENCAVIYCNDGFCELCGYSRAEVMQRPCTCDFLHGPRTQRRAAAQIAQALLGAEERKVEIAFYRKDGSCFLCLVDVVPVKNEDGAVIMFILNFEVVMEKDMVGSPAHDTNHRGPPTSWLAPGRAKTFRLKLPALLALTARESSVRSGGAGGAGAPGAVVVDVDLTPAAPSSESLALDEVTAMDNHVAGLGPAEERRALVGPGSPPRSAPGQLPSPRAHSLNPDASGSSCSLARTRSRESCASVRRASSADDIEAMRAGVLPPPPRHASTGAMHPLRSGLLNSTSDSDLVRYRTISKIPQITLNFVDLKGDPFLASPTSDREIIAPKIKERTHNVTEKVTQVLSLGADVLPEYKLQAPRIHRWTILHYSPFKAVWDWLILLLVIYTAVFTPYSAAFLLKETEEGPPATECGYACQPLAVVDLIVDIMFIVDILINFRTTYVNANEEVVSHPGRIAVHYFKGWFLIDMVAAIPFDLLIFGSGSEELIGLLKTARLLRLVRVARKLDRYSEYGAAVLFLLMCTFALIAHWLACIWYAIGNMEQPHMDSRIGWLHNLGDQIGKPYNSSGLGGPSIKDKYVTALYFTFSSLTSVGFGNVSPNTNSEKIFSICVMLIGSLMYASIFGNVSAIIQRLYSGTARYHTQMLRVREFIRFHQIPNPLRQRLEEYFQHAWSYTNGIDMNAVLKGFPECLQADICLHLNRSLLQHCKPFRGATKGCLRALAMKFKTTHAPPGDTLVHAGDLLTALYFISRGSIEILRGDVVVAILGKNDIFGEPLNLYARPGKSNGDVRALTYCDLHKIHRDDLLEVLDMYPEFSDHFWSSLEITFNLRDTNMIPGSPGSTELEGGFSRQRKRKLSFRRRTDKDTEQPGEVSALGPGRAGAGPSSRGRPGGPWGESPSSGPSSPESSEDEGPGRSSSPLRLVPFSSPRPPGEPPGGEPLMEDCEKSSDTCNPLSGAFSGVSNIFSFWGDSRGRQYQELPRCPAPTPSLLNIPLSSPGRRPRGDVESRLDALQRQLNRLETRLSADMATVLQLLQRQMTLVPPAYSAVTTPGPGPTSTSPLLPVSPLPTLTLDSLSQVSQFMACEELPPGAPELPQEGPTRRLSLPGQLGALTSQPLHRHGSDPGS

SMILES | hERG current change (%, negative = inhibition) at 10uM
COC(=O)c1ccc(N2C(=O)CC(N3CCN(c4ccccc4)CC3)C2=O)cc1 (centres unmarked) | 11.1%
Cc1ccc(-n2c3nc(=O)[nH]c(=O)c-3cc3cc([N+](=O)[O-])ccc32)cc1C | -26.9%
O=C(COc1ccccc1Br)NCCc1nc2ccccc2[nH]1 | -65.3%
CC(C)[C@H](NC(=O)N1c2ccccc2NC(=O)[C@@H]1C(C)C)C(=O)N[C@@H](Cc1c[nH]c2ccccc12)C(=O)O | 3.11%
CCn1c(N2CCN(S(=O)(=O)CC)CC2)nc2ccccc21 | -37.7%
Cc1cc(C(=O)N/N=C/C=C/c2cccc([N+](=O)[O-])c2)n[nH]1 | -3.28%
CCOc1ccc2nc(SCC(=O)N3CCN(C(=O)c4ccco4)CC3)sc2c1 | -66.2%
CCc1ccc(N(C(=O)c2csnn2)C(C(=O)NC(C)(C)C)c2ccccn2)cc1 (centres unmarked) | -42.7%
COCCCn1cc(C(=O)c2cc(OC)ccc2OCC(=O)Nc2cc(C)on2)cc(C#N)c1=O | -53%
O=c1[nH]nc(-c2ccc(NCCCO)c([N+](=O)[O-])c2)c2ccccc12 | -9.98%
COc1ccccc1/C=C/CN1CCOCC1 | -3.9%
Cc1cc(-c2ccc(C)c(S(=O)(=O)NCC3CCN(Cc4cccc(F)c4)CC3)c2)on1 | -39.1%
O=C(NCC1CCCO1)c1ccc(Cl)c(S(=O)(=O)Nc2ccccc2)c1 (centres unmarked) | 2.86%
Cn1cc(C(=O)N2CCCC(Nc3ccc(F)cc3)C2)c2ccccc21 (centres unmarked) | -21.1%
OC(CNCC1CCCCC1)COc1ccccc1 (centres unmarked) | -0.428%
CCOc1ccc(OCC(=O)NCCc2nc3ccccc3[nH]2)cc1 | -34.6%
O=C(CCN1CCN(S(=O)(=O)c2ccc(Cl)cc2)CC1)Nc1ccccc1F | -6.18%
O=C(CC(c1ccccc1)c1cc(Cl)ccc1O)NCCN1CCOCC1 (centres unmarked) | -42.1%
Cc1cc(NCCN2CCOCC2)n2c(nc3ccccc32)c1C#N | -6.09%
COc1cc(-c2nc(CCNC(=O)c3ccco3)cs2)cc(OC)c1OC | -24.7%
O=c1c(-c2ccccc2)[n+]([O-])c2ccccc2n1O | -9.6%
O=S(=O)(NCc1ccco1)c1cccc2cccnc12 | -22.3%

SMILES | hERG current change (%, negative = inhibition) at 10uM
COc1ccc(OC)c(CN2CCN(Cc3cc(OC)c(OC)c(OC)c3)CC2)c1 | 9.45%
CCOC(=O)Cn1ccc(NC(=O)COc2ccc(F)cc2F)n1 | -2.52%
CCN(CC(=O)NCc1cccs1)C(=O)COc1ccc(C(N)=O)cc1 | 6.69%
CCn1cc2nc(SCC(=O)Nc3ccc(F)cc3F)n(Cc3ccccc3)c(=O)c2n1 | -40%
Cc1ccc(CNC(=O)CCn2cc(-c3ccc(F)cc3)nc2-c2ccncc2)cc1 | -50.1%
O=S(=O)(c1ccccc1)C(/C=N\O)/C=C/c1ccccc1 (centres unmarked) | 4.57%
COc1ccc(Cn2nnnc2C(c2ccc(F)cc2)N2CCN(C3CCCC3)CC2)cc1 (centres unmarked) | -52.6%
COc1ccc(NC(=O)C(=O)N/N=C/c2cccnc2)c(OC)c1 | 21.3%
COc1ccc(NC(C)=O)cc1NS(=O)(=O)c1ccc2c(c1)OCCO2 | 21.4%
CCOC(=O)CSc1nnc(-c2ccoc2C)n1-c1ccc(OCC)cc1 | -66.5%
COc1ccc(Cn2c(-c3ccco3)nc3oc4cc(OC)ccc4c(=O)c3c2=O)cc1 | -31.4%
CC(C)c1cc(=O)n2[nH]c(SCc3ccccc3Cl)nc2n1 | 23.7%
O=C(OCc1ccc(Br)cc1)c1cccc(S(=O)(=O)N2CCCC2)c1 | -6.47%
Cc1ccc2[nH]c3c(=O)n(CC(=O)Nc4ccccc4N4CCN(C)CC4)ncc3c2c1 | -5.73%
CCN1CCN(c2cc(C)c3cc(NC(=O)c4cc(OC)cc(OC)c4)ccc3n2)CC1 | -35.6%
Nc1c(S(=O)(=O)c2ccccc2)c2nc3ccccc3nc2n1CCN1CCOCC1 | -38.2%
CCc1cccc(NC(=O)C2CCCN(c3ncnc4c3nc3n4CCCCC3)C2)c1 (centres unmarked) | -46.4%
COc1ccc(CCC(C)N2CCc3ccccc3C2)cc1 (centres unmarked) | -61.7%
CC(C)C(=O)N1CCN(c2ccccc2NC(=O)COc2ccccc2)CC1 | -57.6%
COc1ccc(CN2CCNC(=O)C2CC(=O)NCCCC2CCCC2)c(C)c1C (centres unmarked) | 5.39%
O=C(c1c(Cl)cccc1Cl)N1CCN(c2cccc3[nH]ccc23)CC1 | 22.3%
CCCNC(=S)N1CCC(C(=O)c2ccc3c(c2)OCCO3)CC1 | -28.9%
